Hits are enriched below; roughly 3.9% of the tested compounds scored in any of these assays.
MITF act – MITF TRPM1 promoter activation in melanoma cells; AID 588334; actives 0.75% (n = 300,000); activation, % at 12.5 µM; SK-MEL-5 TRPM1-promoter luciferase, 24 h; % of positive control, neutral wells = 0;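 active = mean activation of at least 80% with every replicate also reaching 80%; inconclusive = mean reaches 80% but some replicate falls short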
HSF1 inh – HSF1 inhibition. activity change, negative = inhibition, % at 7.5 µM (by protocol). NIH3T3-HGL HSE-luciferase, MG132-induced, luminescence 8 h; hits give low values. actives 0.77% (n = 300,000). AID 2098;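 active = more than half of replicate wells show activity change below -50%, luminescence cut by over half; inconclusive = some wells, but at most half, below -50%; inactive = no replicate well below -50%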;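 note: luciferase reports HSF-1 transcriptional activity via heat shock element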
HSF-1 act – increases HSF-1 driven luciferase reporter signal; AID 504408; actives 1.7% (n = 300,000); activation, % at 9 µM; NIH3T3-HGL HSF-1 luciferase reporter, MG132, 8 h; 100% = twice DMSO control signal;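 active = mean replicate activation of at least 50% with a set share of replicates each reaching 50%; inconclusive = only one of those two conditions met; inactive = mean below 50% and too few replicates reaching it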
Wnt act – activators of Wnt/beta-catenin signaling; Wnt/beta-catenin reporter cell assay, activator, plate reader; actives 1.2% (n = 300,000); activation, % at 9.35 µM; in the data active = activation above about 30%, passing the limit was not always enough; inconclusive = no clear call, values can overlap the other calls
esBAF inh – blocks esBAF chromatin remodeling in mouse ES cells; Bmi1-luciferase knock-in reporter, 24 h; 100% = twice the neutral-well signal; reporter increase, % at 12.5 µM; actives 2% (n = 350,000); in the data active = activation above about 40%; inconclusive = no clear call, values can overlap the other calls;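 note: a rise in the Bmi1 reporter signal indicates esBAF inhibition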
Each line names hits and unclear results; the compound was inactive in the other large screens; ! = a repeat was not active.

Cc1nn(-c2ccccc2)c(N)c1N=Nc1cccnc1	MITF act 96.8 (no result: esBAF inh)
CCOC(=O)C1CCCN(CC(=O)Nc2c(C(=O)OC)[nH]c3ccccc23)C1 (stereo unspecified)	HSF-1 act 60 (no result: MITF act, Wnt act)
CCCC#Cc1ccc([C@@H]2[C@H]3CN(S(=O)(=O)c4ccccc4F)CCCCN3[C@H]2CO)cc1	none (no result: MITF act, HSF1 inh, HSF-1 act, Wnt act)
CCCC(=O)Nc1ccc2c(c1)OC[C@@H](C)N(Cc1ccc(-c3ccccn3)cc1)C[C@H](C)[C@H](OC)CN(C)C2=O	none (no result: MITF act, HSF1 inh, HSF-1 act, Wnt act)
O=C(C[C@H]1CC[C@@H]2[C@H](COC[C@@H](O)CN2S(=O)(=O)c2ccc(Cl)cc2)O1)N[C@@H]1CCN(Cc2ccccc2)C1	none (no result: MITF act, HSF1 inh, HSF-1 act, Wnt act)
COc1ccccc1-c1cc(C(F)(F)F)nc(S(C)(=O)=O)n1	HSF-1 act 256 (no result: Wnt act)
COc1ccc(CN2CCN(C(=O)CC(C)C)CC2)c2ccccc12	none (no result: Wnt act)
CC=Cc1ccc2n(c1=O)C[C@@H]1[C@@H](CO)[C@H](C(=O)NCC)N(CCC(F)(F)F)[C@H]21 (mixture of isomers)	none (no result: MITF act, HSF1 inh, HSF-1 act, Wnt act)
C[C@@H]1CN([C@@H](C)CO)C(=O)c2cc(NS(=O)(=O)c3ccc(F)cc3)ccc2O[C@@H](C)CCCCO[C@@H]1CN(C)CC1CCCCC1	none (no result: MITF act, HSF1 inh, HSF-1 act, Wnt act)
CCOC(=O)c1cc(NC(=O)COc2ccc([N+](=O)[O-])cc2)cc(C(=O)OCC)c1	HSF-1 act 53 (no result: esBAF inh)
CCNC(=O)[C@H]1[C@H](CO)[C@H]2Cn3c(ccc(-c4ccccc4)c3=O)[C@H]2N1C(=O)C1CC1	none (no result: MITF act, HSF1 inh, HSF-1 act, Wnt act)
COc1ccccc1-c1cnc2c(c1)C(=O)N([C@H](C)CO)C[C@@H](C)[C@@H](CN(C)Cc1ccc(C(=O)O)cc1)O2	none (no result: MITF act, HSF1 inh, HSF-1 act, Wnt act)
O=C(NC(=S)Nc1ccccc1Br)c1ccc2c(c1)OCO2	MITF act 110 (no result: esBAF inh)
Cc1ccc(C(=O)Nc2ccccc2C(=O)NC(C(=O)O)C(C)C)cc1 (stereo unspecified)	esBAF inh 31!
Oc1c(Cl)cccc1C=Nc1cc(C(F)(F)F)ccc1N1CCCC1	none (no result: Wnt act)
Cc1nc(NC(=O)c2cc3ccccc3o2)ccc1Br	esBAF inh 69
O=C(Nc1ccccc1N1CCCC1)c1ccc([N+](=O)[O-])o1	none
COc1ccc(NC(=O)Nc2nnc(-c3cccs3)s2)cc1	MITF act 97.6, Wnt act 41.0 (no result: esBAF inh)
O=C(/C=C/c1ccco1)c1cccnc1	none (no result: esBAF inh)
CSc1nnc(-c2ccncc2)n1/N=C/c1cn(-c2ccccc2)nc1-c1ccc(Cl)cc1	none (no result: MITF act)
O=C(Nc1ccccc1F)C(=Cc1sc(N2CCOCC2)nc1-c1ccccc1)C(=O)Nc1ccccc1F	HSF-1 act 63.9 (no result: esBAF inh)
Cn1nccc1C(=O)N/N=C/c1ccccc1[N+](=O)[O-]	Wnt act 41
CN(C)c1ccc(/C=C/C(=O)c2ccccc2O)cc1	HSF-1 act 57.9 (no result: esBAF inh)
Cc1ccc2oc(C(=O)N3CCCCCC3)c(C)c2c1	MITF act 124, esBAF inh 64
C=C1CCC[C@]2(C)C[C@H]3OC(=O)C(CNCCN(CC)CC)[C@H]3CC12 (stereo partly specified)	HSF-1 act 61.0
COc1ccc(CNC(=O)C[C@@H]2CC[C@@H]3[C@H](COc4ccc(NC(=O)C(C)C)cc4C(=O)N3C)O2)cc1	none (no result: MITF act, HSF1 inh, HSF-1 act, Wnt act)
COc1ccc(S(=O)(=O)N2C[C@H](O)COC[C@H]3O[C@@H](CC(=O)NCCN4CCCCC4)CC[C@@H]32)cc1	none (no result: MITF act, HSF1 inh, HSF-1 act, Wnt act)
O=C(NCC(=O)N(c1cccc(F)c1)C(C(=O)NC1CCCC1)c1ccncc1)c1ccco1 (stereo unspecified)	HSF-1 act 54
C/C(=C\c1ccc(C(=O)O)cc1)c1ccc2c(c1)C(C)(C)CCC2(C)C	esBAF inh 46 (no result: HSF1 inh, HSF-1 act)
CCCC(=O)N(C)c1nnc(-c2ccc(OC)cc2)s1	Wnt act 33.7
Cc1ccc(S(=O)(=O)N[C@@H]2CC[C@@H](CCNC(=O)Cc3ccccn3)O[C@@H]2CO)cc1	none (no result: MITF act, HSF1 inh, HSF-1 act, Wnt act)
CC(=O)c1ccc(Oc2ccc(C(C)=O)cc2)cc1	HSF-1 act 56.0, esBAF inh 42.0
COc1ccc(C(=O)c2ccc(-c3ccc(OC)cc3)nc2)cc1	none
CCN(CC)c1ccc(/C=N/NC(=O)OC(C)(C)C)cc1	HSF-1 act 60, Wnt act 59, esBAF inh 70
CCOC(=O)N/N=C/c1c(C)nn(-c2cccc(C(F)(F)F)c2)c1Cl	none (no result: esBAF inh)
COC(=O)c1nn(-c2ccc(C)cc2)c2nnc(Cc3ccccc3)c(=O)n12	Wnt act 37 (no result: esBAF inh)
Cc1ccc2c(COC(=O)c3ccccc3OC(F)F)cc(=O)oc2c1	esBAF inh 48
Cc1cccc(OCC(=O)Nc2nccs2)c1C	HSF-1 act 56, Wnt act 37 (no result: esBAF inh)
Cc1ccc(NC(=O)c2c(O)c3ccccc3n(C)c2=O)nc1	esBAF inh 48.3 (no result: MITF act, Wnt act)
CCn1c(COc2ccccc2)nnc1SCc1ccc(C#N)cc1	HSF-1 act 55.8 (no result: Wnt act)
COc1nc(-c2ccccc2)ccc1-c1noc(C)n1	Wnt act 49.9 (no result: MITF act, HSF1 inh, HSF-1 act)
COc1ccc(Nc2nc(N3CCOCC3)nc(N3CCOCC3)n2)cc1	none (no result: MITF act)
O=C(N[C@@H]1CC[C@H](CCNS(=O)(=O)c2cccc(Cl)c2)O[C@@H]1CO)c1ccncc1	none (no result: MITF act, HSF1 inh, HSF-1 act, Wnt act)
Cc1ccccc1-n1c(-c2ccc(=O)[nH]n2)n[nH]c1=S	none
Cc1ccccc1OCCCC(=O)Nc1nccs1	none (no result: Wnt act)
COc1ccc(/C=C/C(=O)c2c(O)cc(C)oc2=O)c(OC)c1	esBAF inh 64.2
Cc1ccc(-c2cc(C(=O)Nc3cc(C)ccc3C)[nH]n2)c(O)c1	none
O=C(Nc1ccc2oc(-c3ccccc3)nc2c1)C1CCCO1 (stereo unspecified)	MITF act 88, HSF-1 act 73 (no result: esBAF inh)
CC(=O)Oc1ccc(-c2csc(Nc3cccc(C)n3)n2)cc1	HSF-1 act 65, esBAF inh 65 (no result: MITF act)
Cc1ccc(S(=O)(=O)N(C)C[C@@H]2Oc3c(NC(=O)Nc4cccc5ccccc45)cccc3C(=O)N([C@H](C)CO)C[C@H]2C)cc1	none (no result: MITF act, HSF1 inh, HSF-1 act, Wnt act)
COC(=O)c1c(NC(=O)c2ccco2)sc(C(=O)Nc2ccc(F)cc2)c1C	MITF act 109 (no result: esBAF inh)
Cc1ccc2c(Cl)c(C(=O)Nc3cc(C)on3)sc2c1	Wnt act 42, esBAF inh 60
COc1cc(C2C(C(=O)c3cc4ccccc4o3)=C(O)C(=O)N2c2cc(C)on2)cc(OC)c1OC (stereo unspecified)	HSF-1 act 57
COCC#Cc1ccc2c(c1)O[C@@H](CN(C)C(=O)CN(C)C)[C@@H](C)CN([C@H](C)CO)S2(=O)=O	none (no result: MITF act, HSF1 inh, HSF-1 act, Wnt act)
Oc1ccc2ccccc2c1CN1CCCCC1	none (no result: HSF1 inh, HSF-1 act)
Cc1cc(C2=NNC(=NC3CCCCC3)SC2)c(C)n1-c1c(C)n(C)n(-c2ccccc2)c1=O	none

Screening results as filed in PubChem.
